From PubChem BioAssay (Tox21)
Inconclusive results are not listed. Entries that show only a call come without a potency. The source made the active and inactive calls. Unless noted, the call rests on the fitted dose curve; in most records, active means well fitted curve in the direction sought with a large enough effect in the repeat runs; inconclusive means weak or mixed curves; inactive means no such curve, though single readings can be large; an effect the other way counts as inactive or inconclusive.

What was measured:
[1] = qHTS assay to identify small molecule antagonists of the glucocorticoid receptor (GR) signaling pathway - cell viability counter screen (AID 720693); further: nearly all actives have a fitted effect of over 55% in size
[2] = qHTS assay for identifying genotoxic compounds that show differential cytotoxicity against isogenic chicken DT40 cell lines with known DNA damage response pathways - wild type cell line (AID 743012); further: nearly all actives have a fitted effect of over 60% in size; further: potency means the concentration at half of the fitted maximal effect
In short: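 CellTiter-Glo luminescence readout of viability in wild type DT40 cells after 40 h compound exposure at 37 C/5% CO2; 300 cells/well; reagent incubated 30 min at room temperature before reading.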

[3] = qHTS assay for identifying genotoxic compounds that show differential cytotoxicity against isogenic chicken DT40 cell lines with known DNA damage response pathways - Rev3 mutant cell line (AID 743014); further: nearly all actives have a fitted effect of over 55% in size; further: potency means the concentration at half of the fitted maximal effect
[4] = qHTS assay for identifying genotoxic compounds that show differential cytotoxicity against isogenic chicken DT40 cell lines with known DNA damage response pathways - Rad54/Ku70 mutant cell line (AID 743015); further: nearly all actives have a fitted effect of over 60% in size; further: potency means the concentration at half of the fitted maximal effect
[5] = qHTS assay to identify small molecule antagonists of the androgen receptor (AR) signaling pathway - cell viability counter screen (AID 743033; further: nearly all actives have a fitted effect of over 45% in size)
[6] = qHTS assay to identify small molecule antagonists of the androgen receptor (AR) signaling pathway using the MDA cell line - cell viability counter screen (AID 743041; further: nearly all actives have a fitted effect of over 45% in size)
In short: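 Cytotoxicity counter screen: MDA-kb2 AR-luc cells, compound + R1881, 16 h, 37C, 0% CO2; CellTiter-Fluor added at 15.5 h, fluorescence read after 30 min.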

[7] = qHTS assay to identify small molecule antagonists of the thyroid receptor (TR) signaling pathway - cell viability counter screen (AID 743064); further: nearly all actives have a fitted effect of over 50% in size
In short: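 Viability of T3-stimulated (1 nM final) GH3.TRE-Luc cells is measured by CellTiter-Fluor fluorescence after 23.5 h compound exposure at 37 °C plus 30 min reagent incubation.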

[8] = molecular target: Estrogen receptor (Homo sapiens) (UniProt P03372); test: qHTS assay to identify small molecule antagonists of the estrogen receptor alpha (ER-alpha) signaling pathway (AID 743069; active means well fitted curve in the direction sought with a large enough effect in the signal ratio in the repeat runs, not every such curve was filed as active; the % refers to the signal ratio)
Estrogen receptor (Homo sapiens), sequence (P03372 whole entry, looked up): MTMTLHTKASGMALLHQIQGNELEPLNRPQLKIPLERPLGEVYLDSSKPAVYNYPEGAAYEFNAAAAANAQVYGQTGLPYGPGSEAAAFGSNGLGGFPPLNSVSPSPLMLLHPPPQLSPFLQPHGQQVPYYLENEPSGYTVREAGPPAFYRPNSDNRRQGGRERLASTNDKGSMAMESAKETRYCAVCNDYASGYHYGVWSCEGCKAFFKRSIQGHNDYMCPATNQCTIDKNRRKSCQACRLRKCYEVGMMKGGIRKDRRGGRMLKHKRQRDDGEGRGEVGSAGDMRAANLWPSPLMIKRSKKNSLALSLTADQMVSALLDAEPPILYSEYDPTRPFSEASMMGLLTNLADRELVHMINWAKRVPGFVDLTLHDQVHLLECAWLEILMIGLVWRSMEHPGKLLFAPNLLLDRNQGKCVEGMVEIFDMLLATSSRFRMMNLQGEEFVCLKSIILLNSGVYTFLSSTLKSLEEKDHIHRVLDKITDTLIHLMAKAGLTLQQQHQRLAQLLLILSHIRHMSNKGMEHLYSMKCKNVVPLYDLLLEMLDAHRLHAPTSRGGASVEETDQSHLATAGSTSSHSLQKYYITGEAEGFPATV
In short: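 Beta-lactamase FRET fluorescence is read after 2 hr at room temperature with LiveBLAzer B/G substrate. Before that, ER-alpha-bla HEK293 cells sit 4 hr after plating, then receive compound plus 17beta-estradiol and incubate 18 hr at 37C.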

[9] = qHTS assay to identify small molecule antagonists of the estrogen receptor alpha (ER-alpha) signaling pathway - cell viability counter screen (AID 743074; calls by dose curve;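 further: HEK293 cells carrying ER-alpha-UAS-bla reporter stimulated with 17beta-estradiol; nearly all actives have a fitted effect of over 45% in size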)
[10] = molecular target: Estrogen receptor (Homo sapiens) (UniProt P03372); test: qHTS assay to identify small molecule agonists of the estrogen receptor alpha (ER-alpha) signaling pathway (AID 743075; calls by dose curve;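 further: HEK293 GripTite cells with ER-alpha and UAS-driven beta-lactamase reporter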)
[11] = molecular target: Estrogen receptor (Homo sapiens) (UniProt P03372); test: qHTS assay to identify small molecule agonists of the estrogen receptor alpha (ER-alpha) signaling pathway using the BG1 cell line (AID 743079); further: nearly all actives have a fitted effect of over 20% in size
[12] = qHTS assay to identify small molecule antagonists of the estrogen receptor alpha (ER-alpha) signaling pathway using the BG1 cell line (AID 743080; calls by dose curve; further: series mostly up to about 70 µM; nearly all actives have a fitted effect of over 25% in size)
In short: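 Antagonist mode: compounds in DMSO were pinned onto BG1-Luc-4E2 cells alongside 17beta-estradiol agonist, incubated 21.5 h, and ERE-driven luciferase measured with ONE-Glo. Cytotoxicity was multiplexed using CellTiter-Fluor fluorescence.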

[13] = qHTS assay to identify small molecule antagonists of the estrogen receptor alpha (ER-alpha) signaling pathway using the BG1 cell line - cell viability counter screen (AID 743081);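 further: compound given together with 17beta-estradiol as the ER stimulus; series mostly up to about 70 µM; nearly all actives have a fitted effect of over 45% in size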
Aromatase (Homo sapiens) = Aromatase (Homo sapiens) (UniProt P11511); test: qHTS assay to identify aromatase inhibitors (AID 743083); further: series mostly up to about 70 µM; nearly all actives have a fitted effect of over 55% in size
Aromatase (Homo sapiens), sequence (P11511 whole entry, looked up): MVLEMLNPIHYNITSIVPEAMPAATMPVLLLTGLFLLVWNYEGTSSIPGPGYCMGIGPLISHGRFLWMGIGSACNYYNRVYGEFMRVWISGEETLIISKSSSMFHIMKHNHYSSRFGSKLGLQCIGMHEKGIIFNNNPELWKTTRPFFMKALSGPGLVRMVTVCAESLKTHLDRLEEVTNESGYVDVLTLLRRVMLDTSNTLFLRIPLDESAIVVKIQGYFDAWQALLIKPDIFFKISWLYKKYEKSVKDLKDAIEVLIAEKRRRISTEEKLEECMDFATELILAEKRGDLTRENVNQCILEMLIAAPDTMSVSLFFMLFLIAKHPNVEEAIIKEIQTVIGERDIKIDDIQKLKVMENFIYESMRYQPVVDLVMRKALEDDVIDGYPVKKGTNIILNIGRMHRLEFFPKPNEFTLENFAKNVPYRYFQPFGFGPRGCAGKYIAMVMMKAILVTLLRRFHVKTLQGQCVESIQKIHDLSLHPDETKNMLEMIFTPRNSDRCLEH

[14] = qHTS assay to identify aromatase inhibitors - cell viability counter screen (AID 743084);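 further: cells stimulated with testosterone during compound exposure; nearly all actives have a fitted effect of over 55% in size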
[15] = qHTS assay to identify small molecule antagonists of the thyroid receptor (TR) signaling pathway (AID 743065); further: nearly all actives have a fitted effect of over 55% in size; further: potency means the concentration at half of the fitted maximal effect
In short: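 GH3.TRE-Luc rat pituitary cells (two TREs driving luciferase) were dosed with compound, then stimulated with 1 nM T3 (final) for 23.5 h at 37 C. ONE-Glo luminescence was the read-out, with CellTiter-Fluor fluorescence as the cytotoxicity counter-screen.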

[16] = test system: thyroid hormone receptor (rat, GH3 cells); test: qHTS assay to identify small molecule agonists of the thyroid receptor (TR) signaling pathway (AID 743066; calls by dose curve)
[17] = molecular target: Androgen receptor (Homo sapiens) (UniProt P10275); test: qHTS assay to identify small molecule agonists of the androgen receptor (AR) signaling pathway (AID 743036; active means well fitted activation curve with a large enough effect in the signal ratio in the repeat runs, with a control signal flat, not every such curve was filed as active; the % refers to the signal ratio)
Androgen receptor (Homo sapiens), sequence (P10275 whole entry, looked up): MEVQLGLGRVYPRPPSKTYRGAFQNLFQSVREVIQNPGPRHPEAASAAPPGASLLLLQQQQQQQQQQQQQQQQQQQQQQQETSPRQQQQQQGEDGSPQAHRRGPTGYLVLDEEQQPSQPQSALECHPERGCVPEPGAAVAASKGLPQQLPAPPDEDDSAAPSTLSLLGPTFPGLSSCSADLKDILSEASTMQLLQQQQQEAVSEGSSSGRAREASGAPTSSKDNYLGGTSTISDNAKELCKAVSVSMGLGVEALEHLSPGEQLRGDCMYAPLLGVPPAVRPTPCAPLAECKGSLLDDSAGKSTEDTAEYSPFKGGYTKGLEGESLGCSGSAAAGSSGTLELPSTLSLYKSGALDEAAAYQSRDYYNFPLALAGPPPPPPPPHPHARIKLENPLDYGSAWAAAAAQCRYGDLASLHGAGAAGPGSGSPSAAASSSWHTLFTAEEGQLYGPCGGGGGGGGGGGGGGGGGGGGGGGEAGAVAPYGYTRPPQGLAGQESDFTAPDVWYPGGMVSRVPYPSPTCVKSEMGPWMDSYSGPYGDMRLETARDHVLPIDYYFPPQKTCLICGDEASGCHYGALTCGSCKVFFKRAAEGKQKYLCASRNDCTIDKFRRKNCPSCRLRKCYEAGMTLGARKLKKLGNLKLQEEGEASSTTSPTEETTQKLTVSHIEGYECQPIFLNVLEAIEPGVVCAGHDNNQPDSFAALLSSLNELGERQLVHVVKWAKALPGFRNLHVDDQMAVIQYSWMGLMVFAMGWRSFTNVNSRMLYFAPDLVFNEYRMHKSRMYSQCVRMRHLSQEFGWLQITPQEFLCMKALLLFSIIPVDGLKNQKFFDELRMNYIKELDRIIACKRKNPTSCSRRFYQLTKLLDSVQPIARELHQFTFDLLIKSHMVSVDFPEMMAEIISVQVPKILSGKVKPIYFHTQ
In short: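 Screening used 2,000 AR-bla HEK293 cells per well, treated 16 h at 37C with test compounds in DMSO alongside positive and DMSO-only controls; beta-lactamase activity was then read by LiveBLAzer B/G FRET fluorescence after 2 h at room temperature.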

[18] = molecular target: Androgen receptor (Homo sapiens) (UniProt P10275); test: qHTS assay to identify small molecule antagonists of the androgen receptor (AR) signaling pathway using the MDA cell line (AID 743042; further: nearly all actives have a fitted effect of over 55% in size)
In short: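 MDA-kb2 breast carcinoma cells carrying MMTV-luciferase (AR/GR responsive) were co-treated with compounds and the agonist R1881 for 16 h at 37C. Inhibition read as ONE-Glo luminescence; CellTiter-Fluor fluorescence measured in parallel for cytotoxicity.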

[19] = molecular target: Androgen receptor (Homo sapiens) (UniProt P10275); test: qHTS assay to identify small molecule antagonists of the androgen receptor (AR) signaling pathway (AID 743035; active means well fitted inhibition curve with a large enough effect in the signal ratio in the repeat runs, not every such curve was filed as active; the % refers to the signal ratio)
In short: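 AR-bla HEK293 reporter cells; 4 h settle at 37C/5% CO2; compound + R1881 agonist, 16 h at 37C; LiveBLAzer B/G FRET substrate 2 h RT; fluorescence intensity read. qHTS format.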

| Structure (SMILES) | outcome [1] | Potency [2] | Potency [3] | Potency [4] | outcome [5] | Potency [6] | Potency [7] | Potency [8] | Potency [9] | outcome [10] | Potency [11] | outcome [12] | Potency [13] | Potency (Aromatase (Homo sapiens)) | Potency [14] | Potency [15] | outcome [16] | outcome [17] | outcome [18] | Potency [19] |
| --- | --- | --- | --- | --- | --- | --- | --- | --- | --- | --- | --- | --- | --- | --- | --- | --- | --- | --- | --- | --- |
| CCCCCCC | inactive | inactive | inactive | inactive | inactive | inactive | inactive | inactive | inactive | inactive | inactive | inactive | inactive | inactive | inactive |  |  |  |  |  |
| CN1CCC[C@@H]1Cc1c[nH]c2ccc(CCS(=O)(=O)c3ccccc3)cc12 | inactive | 26.6 µM (active) | 33.5 µM (active) | 29.8 µM (active) | inactive | inactive |  |  | inactive |  |  |  |  | inactive | inactive | 21.1 µM (active) | inactive |  |  |  |
| O=[N+]([O-])c1nccn1CO[C@@H](CO)[C@H](O)CO | inactive | inactive | inactive | inactive | inactive | inactive | inactive |  |  |  |  |  | inactive | inactive | inactive | inactive | inactive |  |  |  |
| CCCc1c2oc(C(=O)O)cc(=O)c2cc2c(=O)cc(C(=O)O)n(CC)c12 | inactive | inactive | inactive | inactive | inactive | inactive |  | inactive |  | inactive | inactive | inactive | inactive | inactive | inactive |  |  |  |  |  |
| CCN(CCCc1ccccc1)CCCc1ccccc1 | inactive | 2.02 µM (active) | 1.27 µM (active) | 2.27 µM (active) | inactive | inactive | inactive | inactive | inactive | inactive | inactive | inactive | inactive | inactive | inactive |  | inactive |  |  |  |
| CCCOCCC | inactive | inactive | inactive | inactive | inactive | inactive | inactive | inactive | inactive | inactive | inactive | inactive | inactive | inactive | inactive |  |  |  |  |  |
| CCCC1CCC(=O)O1 (configuration not stated) | inactive | inactive | inactive | inactive | inactive | inactive |  |  | inactive |  |  |  | inactive | inactive |  | inactive | inactive |  |  |  |
| Cc1ccc(C=O)s1 | inactive | inactive | inactive | inactive | inactive | inactive |  |  | inactive |  |  |  | inactive | inactive | inactive | inactive | inactive |  |  |  |
| O=c1[nH]c(=O)n([C@H]2C[C@H](O)[C@@H](CO)O2)cc1C(F)(F)F | inactive | 0.944 µM (active) | 0.133 µM (active) | 0.188 µM (active) | inactive | inactive | inactive |  | inactive | inactive |  | inactive | inactive | inactive | inactive |  | inactive |  |  |  |
| CCCCCCCCCCCCCCCCOP(=O)([O-])OCC[N+](C)(C)C | inactive | inactive | inactive | inactive |  | inactive |  |  | inactive |  |  |  | inactive | inactive | inactive |  |  |  |  |  |
| FC(F)(F)C(F)(F)C(F)(F)C(F)(F)C(F)(F)C(F)(F)C(F)(F)C(F)(F)Br | inactive | inactive | inactive | inactive |  | inactive | inactive | inactive | inactive | inactive | inactive | inactive | inactive | inactive | inactive | inactive | inactive |  |  |  |
| C[C@]12C(=O)OC(=O)[C@H]1[C@H]1C=C[C@@H]2C1 | inactive | inactive |  | inactive | inactive | inactive | inactive | inactive | inactive | inactive |  | inactive | inactive | inactive | inactive | inactive | inactive |  |  |  |
| CCCCCCCCCCCCOCCOS(=O)(=O)O | inactive | inactive | inactive |  | inactive | inactive |  |  | inactive | inactive |  | inactive | inactive | inactive | inactive | 68.6 µM (active) | inactive |  |  |  |
| CC(CNC1CCCCC1)OC(=O)c1ccccc1 (configuration not stated) | inactive | inactive |  | inactive | inactive | inactive | inactive | inactive | inactive | inactive | inactive | inactive | inactive | inactive | inactive | inactive | inactive |  |  |  |
| CCCCCOc1ccc(C2SC(=O)NC2=O)cc1OCC (configuration not stated) | inactive | inactive |  | inactive | inactive | inactive | inactive | inactive | inactive | inactive | inactive | inactive | inactive |  | inactive | 2.37 µM (active) |  | inactive | inactive |  |
| Clc1cccc(-c2cc(Cl)cc(Cl)c2)c1 | inactive | inactive |  | inactive | inactive | inactive | inactive | inactive | inactive |  | inactive | inactive | inactive | inactive | inactive | inactive | inactive |  |  |  |
| CCOC(=O)C1CC(=O)C(=C(O)C2CC2)C(=O)C1 (configuration not stated) | inactive | inactive |  | inactive | inactive | inactive | inactive | inactive | inactive | inactive | inactive | inactive | inactive | inactive | inactive | inactive | inactive |  |  |  |
| CCCCCCCCOC(=O)CCCCCCCCC(=O)OCCCCCCCC | inactive | 68.6 µM (active) | 17.2 µM (active) |  | inactive | inactive | inactive | inactive | inactive | inactive | inactive | inactive | inactive | inactive | inactive | inactive | inactive |  |  |  |
| COC(=O)C(C)O (configuration not stated) | inactive | inactive |  | inactive | inactive | inactive | inactive | inactive | inactive | inactive | inactive | inactive | inactive | inactive | inactive | inactive | inactive | inactive | inactive | inactive |
| CCOC(=O)[C@H](CCc1ccccc1)N[C@@H](C)C(=O)N1Cc2cc(OC)c(OC)cc2C[C@H]1C(=O)O | inactive | inactive |  | inactive | inactive | inactive | inactive | inactive | inactive | inactive | inactive | inactive | inactive | inactive | inactive | inactive | inactive |  |  |  |
| COc1cc(C)ccc1C(C)C | inactive | inactive | inactive |  | inactive | inactive | inactive | inactive | inactive | inactive | inactive | inactive |  | inactive | inactive | inactive | inactive |  |  |  |
| O=C1CCCc2ccccc21 | inactive | inactive |  | inactive | inactive | inactive | inactive | inactive | inactive | inactive | inactive | inactive | inactive | inactive | inactive | inactive | inactive |  |  |  |
| CCCCCCCCCC/C=C/C#N | inactive | inactive |  | inactive | inactive | inactive | inactive | inactive | inactive | inactive | inactive | inactive | inactive | inactive | inactive | inactive | inactive |  |  |  |
| COC(=O)c1ccc(OC)cc1 | inactive | inactive |  | inactive | inactive | inactive | inactive |  | inactive |  |  |  | inactive | inactive | inactive | inactive | inactive |  |  |  |
| CC(=O)Nc1ccc(C)c(Cl)c1 | inactive | inactive |  | inactive | inactive | inactive | inactive |  | inactive |  |  |  | inactive | inactive | inactive | inactive | inactive |  |  |  |
